Source: PubChem
A selection: hits, their analogues and other compounds. The true share with any hit is near 1.3%.
AI-2 QS modul: modulates the Vibrio harveyi AI-2 quorum sensing system; Vibrio harveyi JMH597 AI-2 luminescence/OD600 ratio, 9 h; stronger effect = lower value; strain lacks LuxN and CqsS sensors; 0 = neutral-control median; activity change, % at 7.5 µM; 0.4% of 300,000 active; in the data active = activity change below about -75%, passing the limit was not always enough; inconclusive = no clear call, values can overlap the other calls;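 note: luminescence divided by OD600 gain over 9 h not by final OD600 alone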
PGC1a acetyl inh: lowers PGC1a acetylation signal in U2OS cells; AlphaScreen anti-acetyl-lysine; with virally co-expressed GCN5 acetyltransferase; inhibition, % at 15.6 µM; 0.17% of 350,000 active; AID 651687;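 active = every replicate shows inhibition of at least 40%; inconclusive = mean inhibition at least 40% but some replicate below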;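 note: 0% = neutral control wells and 100% = positive control wells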
HIF act: HIF pathway transcriptional activation; 0.32% of 300,000 active; activation, % at 7.5 µM (by protocol); AID 1910; U2OS HRE-luciferase reporter, luminescence; normalized: DMSO 0%, desferrioxamine 100%;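 active = mean activation of at least 10% of the iron chelator positive control signal, with at least half of replicates also reaching 10%; inconclusive = mean and replicate majority disagree about reaching 10%; inactive = mean and most replicates under 10%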
Statin myotox sup: suppressors of simvastatin-induced myotoxicity in C2C12 myotubes; rescue of ATP level, % at 7.49 µM; 0.78% of 330,000 active; ATP luminescence, 48 h; scaled: DMSO 0, geranylgeraniol control 100;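 active = mean ATP rescue above about 67%, or every replicate alone reaching that limit, limit read from the data, passing the limit was not always enough; inconclusive = no clear call, values can overlap the other calls; inactive = mean under the limit and some replicate under it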;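 note: myotubes were challenged with 10 µM simvastatin during compound exposure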
Rce1 inhib: blocks yeast Ras-converting enzyme | 0.27% of 290,000 active | Q03530 | yeast membranes, quenched prenylated peptide cleavage fluorescence | calls only;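 active = fall in fluorescence gain of 50% or more versus controls, with final raw signal at or below 3038400; inconclusive = same 50% fall but final raw signal above 3038400; inactive = fall in fluorescence gain under 50%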;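 note: plate controls were neutral control wells for no effect and wells lacking membranes for full effect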
Target sequence (Q03530 whole entry, looked up): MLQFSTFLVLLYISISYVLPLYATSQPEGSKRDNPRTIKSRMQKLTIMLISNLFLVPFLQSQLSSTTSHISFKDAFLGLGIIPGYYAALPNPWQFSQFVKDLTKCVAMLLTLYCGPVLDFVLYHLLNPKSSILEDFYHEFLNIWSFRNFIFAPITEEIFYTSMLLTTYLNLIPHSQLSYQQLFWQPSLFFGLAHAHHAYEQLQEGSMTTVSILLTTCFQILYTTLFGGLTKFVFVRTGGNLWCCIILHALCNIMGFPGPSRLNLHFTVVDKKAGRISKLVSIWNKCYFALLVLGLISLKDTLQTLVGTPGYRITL
Starred values were filed as active, the others as inactive; i = inactive; u = inconclusive; x = no result shown; + = active, no number.

SMILES	AI-2 QS modul	PGC1a acetyl inh	HIF act	Statin myotox sup	Rce1 inhib
Cc1nc2scc(C)n2c(=O)c1S(=O)(=O)N1CCN(c2ccccc2)CC1	24	x	0	-7	i
C[C@H](CO)N1C[C@H](C)[C@H](CN(C)S(=O)(=O)c2cccs2)Oc2ccc(NS(=O)(=O)c3ccc(F)cc3)cc2C1=O	x	-2	x	29	x
CN(C)C(=O)c1cccc(-c2ccc([C@@H]3[C@@H](C#N)N(C(=O)C4CCCCC4)[C@@H]3CO)cc2)c1	x	-6	x	-16	x
C[C@H]1CN([C@@H](C)CO)C(=O)c2cc(-c3ccccc3)cnc2O[C@@H]1CN(C)C(=O)Cc1cccnc1	x	0	x	15	x
CC1(c2ccc(OC(F)F)cc2)NC(=O)N(CC(=O)Nc2ccc(OC(F)F)cc2)C1=O (configuration not stated)	-93*	x	0	-32	i
CS(=O)(=O)N1C[C@H](O)COC[C@@H]2O[C@@H](CC(=O)NCCc3ccncc3)CC[C@H]21	x	1	x	-11	x
CCOC(=O)C(CC)n1cnc2c(nnn2-c2ccc(OC)cc2)c1=O (configuration not stated)	10	0	0	98*	i
Cc1cccc(-c2ccc([C@H]3[C@@H](CO)N4CCCCN(C(=O)c5ccc6c(c5)OCO6)C[C@@H]34)cc2)c1	x	-9	x	69*	x
Cn1c(-c2ccc(F)cc2)cnc1NCc1ccc(F)cc1	25	10	1	122*	i
C[C@H](CO)N1C[C@H](C)[C@@H](CN(C)C(=O)C2CCC2)Oc2ncc(-c3cccnc3)cc2C1=O	x	-2	x	20	x
CC1(C)CC(=O)C(C=NCCN2CCN(C(=S)Nc3ccc(F)cc3)CC2)=C(O)C1	15	0	0	65*	i
O=C(Nc1cccc(Cl)c1)Nc1cccc(C(=O)O)c1	37	-4	12*	x	i
O=C1CN(C(=O)COC(=O)CCNS(=O)(=O)c2ccc(Cl)cc2)c2ccccc2N1	11	-3	1	x	i
CCOC(=O)c1[nH]c2ccc(OC)cc2c1NS(=O)(=O)c1ccc(Cl)s1	-84*	x	0	x	i
CCCCSc1nc(C)cc(SCC(=O)N/N=C/c2cccc(OC)c2O)n1	19	16	21*	126*	i
COc1ccc2[nH]c(C(=O)NCCCn3ccnc3)cc2c1	14	x	1	-1	+
C[C@@H]1CN([C@H](C)CO)C(=O)c2cc(NC(=O)Nc3ccc(C(F)(F)F)cc3)ccc2O[C@@H](C)CCCCO[C@@H]1CN(C)Cc1ccccc1	x	-17	x	x	x
CCCCOc1ccc(-c2nc(=S)[nH][nH]2)cc1	-89*	-5	2	12	i
C[C@@H]1CN([C@@H](C)CO)C(=O)Cc2cc(NC(=O)C3CC3)ccc2O[C@H]1CN(C)Cc1ccc(Oc2ccccc2)cc1	x	-10	x	74*	x
Cc1cccc(NC(=O)/C=C/c2ccc([N+](=O)[O-])s2)c1	14	x	4	x	i
COc1cc(C(=O)Oc2cccc(C)c2)cc(OC)c1OC	1	0	0	117*	i
C[C@H](CO)N1C[C@H](C)[C@H](CN(C)C(=O)C2CCCCC2)Oc2ncc(C#CC3CCCCC3)cc2C1=O	x	-4	x	-5	x
O=C1CSC(c2cn(-c3ccccc3)nc2-c2ccccc2)N1Cc1ccco1 (configuration not stated)	15	-13	-1	74*	x
C[C@@H]1CN([C@H](C)CO)C(=O)c2cc(NC(=O)Cc3ccccc3)ccc2O[C@@H](C)CCCCO[C@@H]1CN(C)C(=O)Nc1cccc2ccccc12	x	4	x	-5	x
Nc1ccccc1C#CC(=O)c1ccccc1	-90*	x	-2	-54	i
SMILES	AI-2 QS modul	PGC1a acetyl inh	HIF act	Statin myotox sup	Rce1 inhib
O=C(NCc1ccco1)C(c1ccc(F)cc1)N(Cc1cccnc1)C(=O)Cn1nnc2ccccc21 (configuration not stated)	12	4	0	102*	i
COc1ccc(/C=C(\C#N)c2cc(OC)c(OC)cc2[N+](=O)[O-])cc1	3	9	0	-34	i
Cc1noc(C)c1NC(=O)N(C)C[C@@H]1Oc2c(NS(=O)(=O)c3cn(C)cn3)cccc2C(=O)N([C@@H](C)CO)C[C@H]1C	x	-6	x	-35	x
COc1ccc(S(=O)(=O)Nc2ccc3c(c2)CC(=O)N([C@@H](C)CO)C[C@@H](C)[C@H](CN(C)C(=O)Nc2cccc4ccccc24)O3)cc1	x	-7	x	x	x
COc1cc(C(=O)Nc2ccc3c(c2)OCO3)ccc1-n1cnnn1	19	-11	0	-11	i
CC(=O)Nc1ccc(CN2CCC(N3CCC(C(=O)NC4CC4)CC3)CC2)cc1	x	-5	x	2	x
Cc1oc(C(C)(C)C)cc1C(=O)Nc1ccc2c(c1)OCCO2	u	-2	2	95*	i
